Drawing on PubChem BioAssay AID651704 (Broad Institute, 2012), this text covers inhibition for 75 compounds.

Where “and” joins values, the source holds several entries; their conditions need not be identical. Identical values can stand only once. About 1,600 (0.46%) of roughly 350,000 compounds were called active. The full list was thinned out, with actives kept by preference. Unmarked numbers belong to inactive results.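 How the source made its calls: active means every replicate reaching a set inhibition limit, whatever the replicate mean (cut at about 25% in these data); inconclusive means mean inhibition reaches that limit but some replicates miss it; inactive means the rest.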

As usually defined, the inhibition is the drop in the measured response relative to a control, in per cent.

The target in the assay is Protein AF-9 (Homo sapiens) (UniProt P42568). The assay can be described thus: inhibitors of AF4 peptide binding to AF9, primary screen, biochemical, AlphaScreen, biotin-AF4 peptide, FLAG-AF9, single point (AID 651704).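 Further: 0% = plate neutral control median and 100% = total signal loss.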 The conditions noted are these: at 10 µM, stronger effect = higher value. Background: Bead proximity is the source of the signal in Alpha formats.
Sequence of Protein AF-9 (Homo sapiens) (P42568 whole entry, looked up): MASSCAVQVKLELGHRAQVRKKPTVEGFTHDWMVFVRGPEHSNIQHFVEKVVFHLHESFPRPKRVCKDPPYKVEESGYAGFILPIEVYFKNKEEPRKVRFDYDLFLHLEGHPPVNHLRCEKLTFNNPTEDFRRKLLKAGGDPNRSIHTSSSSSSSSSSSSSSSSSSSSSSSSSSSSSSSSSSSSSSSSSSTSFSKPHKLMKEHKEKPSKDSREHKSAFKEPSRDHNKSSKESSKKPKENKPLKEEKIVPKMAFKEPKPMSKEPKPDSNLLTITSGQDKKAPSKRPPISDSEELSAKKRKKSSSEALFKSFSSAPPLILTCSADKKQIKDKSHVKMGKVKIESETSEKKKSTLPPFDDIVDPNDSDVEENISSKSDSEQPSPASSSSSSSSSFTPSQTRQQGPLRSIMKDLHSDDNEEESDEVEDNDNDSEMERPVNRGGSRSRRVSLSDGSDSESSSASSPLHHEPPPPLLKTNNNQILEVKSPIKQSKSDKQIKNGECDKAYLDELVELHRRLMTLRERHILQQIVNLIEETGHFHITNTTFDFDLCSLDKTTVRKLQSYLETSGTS
With `O=[N+]([O-])c1ccccc1NCc1ccccc1Cl`, the inhibition is -5.33%.

With `CC(C)C#Cc1ccc([C@H]2[C@@H](CO)N3C(=O)CN(C(=O)Cc4ccccc4)C[C@H]23)cc1`, the inhibition is -0.595%.

With `CO[C@@H]1CN(C)C(=O)c2ccc(NS(C)(=O)=O)cc2OC[C@H](C)NC[C@H]1C`, the inhibition is -2.11%.

`CN(C)C(=O)c1cccc(-c2ccc3c(c2)[C@H]2[C@H](CCN2S(=O)(=O)c2cn(C)cn2)[C@@H](CO)N3)c1`: the inhibition was -3.61%.

`C[C@H](CO)N1C[C@H](C)[C@H](CN(C)C(=O)CCN(C)C)OCc2ccccc2-c2c(n(C)c3ccccc23)C1=O`: the inhibition was 2.11%.

Take `C/C=C/c1ccccc1[C@@H]1[C@@H](C#N)N(C(=O)Cc2ccccn2)[C@H]1CO`: the inhibition was 0.68%.

As for `CN1CCN(C(=O)C[C@H]2C[C@@H]3c4cc(NC(=O)Nc5ccc(C(F)(F)F)cc5)ccc4O[C@@H]3[C@H](CO)O2)CC1`, the inhibition is 6.81%.

For the compound `Cc1noc(C)c1NC(=O)N(C)C[C@@H]1OCCCC[C@@H](C)Oc2ccc(NC(=O)C3CCCCC3)cc2C(=O)N([C@@H](C)CO)C[C@H]1C`, the inhibition was -0.114%.

For `CCC(=O)N1[C@@H](CO)[C@@H](c2ccccc2)C12CN(C(=O)c1cnccn1)C2`, the inhibition was -4.68%.

On to `N#C[C@@H]1[C@H](c2ccccc2-c2cccc(F)c2)[C@@H](CO)N1C(=O)C1CCCC1`, for which the inhibition was -0.992%.

Turning to `CC(C)CC#Cc1ccc([C@@H]2[C@@H](CO)N3C(=O)CN(C(=O)Nc4ccc(F)cc4)C[C@H]23)cc1`, the inhibition is 5.86%.

As to `COc1cccc(C#Cc2ccc([C@@H]3[C@H](C#N)N[C@H]3CO)cc2)c1`, the inhibition was -2.01%.

Turning to `Cc1ccccc1C(=O)Nc1ccccc1NC(=O)c1ccccc1C`, the inhibition is 0.679%.

Take `C[C@H](CO)N1C[C@H](C)[C@H](CN(C)Cc2ccc(C(F)(F)F)cc2)Oc2ccc(N(C)C)cc2CC1=O`: the inhibition is 15.8%.

With `C[C@@H]1CN([C@H](C)CO)C(=O)c2c(c3ccccc3n2C)-c2ccccc2CO[C@@H]1CN(C)Cc1ccc(F)cc1`, the inhibition was 0.52%.

Take `O=C(Nc1nnc(SCc2c(Cl)cccc2Cl)s1)c1cccc([N+](=O)[O-])c1`: the inhibition was 1.85%.

As for `Cc1cc(N=Nc2ccc3ccccc3c2)ccc1O`, the inhibition is 35.1% (active).

In the case of `C[C@@H]1CN([C@@H](C)CO)C(=O)CCCn2nncc2CO[C@H]1CN(C)C(=O)CCCN(C)C`, the inhibition is -5.71%.

Take `CCCC#Cc1ccc([C@H]2[C@@H](CO)N3C(=O)CN(C(=O)c4ccncc4)C[C@@H]23)cc1`: the inhibition is -4.03%.

For `COc1cccc(C2c3[nH]c4ccccc4c3CCN2Cc2cccc(C)n2)c1` (stereo not given), the inhibition was 16.4%.

With `CCC(=O)N1CC2(C1)CN(Cc1cc(F)ccc1F)[C@@H](CO)c1[nH]c3cc(OC)ccc3c12`, the inhibition is -4.95%.

As for `CC(C)CC#Cc1cnc2c(c1)C(=O)N([C@@H](C)CO)C[C@@H](C)[C@@H](CN(C)C(=O)c1cccnc1)O2`, the inhibition was -2.62%.

With `CCCNC(=O)N1CC2(CCN(C(=O)C3CC3)CC2)c2c([nH]c3cc(OC)ccc23)[C@H]1CO`, the inhibition is -0.242%.

For the compound `CCN(CC(=O)Nc1ccc(NC(C)=O)cc1)C(=O)C1CC(=O)N(Cc2ccc(C)cc2)C1` (stereo not given), the inhibition was 9.28%.

Turning to `CCOc1cc(N2CCOCC2)c(OCC)cc1NC(=O)COc1cccc(Cl)c1`, the inhibition was 3.04%.

In the case of `C[C@H]1CN([C@@H](C)CO)C(=O)c2c(c3ccccc3n2C)-c2ccccc2CO[C@H]1CN(C)Cc1ccc2c(c1)OCO2`, the inhibition was 1.72%.

With `C[C@H]1CN([C@@H](C)CO)C(=O)c2cc(-c3ccc(C#N)cc3)cnc2O[C@@H]1CN(C)Cc1ccncc1`, the inhibition was -0.44%.

With `C[C@H](CO)N1C[C@H](C)[C@@H](CN(C)Cc2ccc3c(c2)OCO3)OCCCC[C@H](C)Oc2ccc(NC(=O)Nc3ccc(C(F)(F)F)cc3)cc2C1=O`, the inhibition is 4.81%.

For the compound `O=C(N/N=C/c1sc(N2CCCCC2)nc1-c1cccs1)c1cccnc1`, the inhibition is 26.1% (active).

As for `CCCC#Cc1ccc([C@H]2[C@H]3CN(C(=O)c4cccnc4)CC(=O)N3[C@H]2CO)cc1`, the inhibition is 27.2% (active).

As to `C/C(=N\NS(=O)(=O)c1ccc(Cl)cc1)c1ccc(NC(=O)c2ccco2)cc1`, the inhibition is 26.4% (active).

For the compound `CCCCNC(=O)CN1C(=O)NC(Cc2ccccc2)(Cc2ccccc2)C1=O`, the inhibition was 51% (active).

With `COc1cccc(-c2ccc([C@@H]3[C@H]4CN(C(=O)c5cccnc5)CC(=O)N4[C@H]3CO)cc2)c1`, the inhibition is 0.197%.

Consider `Cc1ccc(S(=O)(=O)N2CCN(C(=O)N3CCOCC3)CC2)c(C)c1`, for which the inhibition is -6.49%.

For the compound `COc1ccc2c3c([nH]c2c1)[C@H](CO)N(C(=O)c1ccncc1)CC31CCN(C(=O)c2ccncc2)CC1`, the inhibition was 3.61%.

For `CCC(=O)N1CC2(C1)[C@@H](c1ccc(-c3ccc(C#N)cc3)cc1)[C@H](CO)N2C(C)=O`, the inhibition is -2.76%.

Regarding `O=C1CC[C@@H]2CC3(C[C@@H]4CCN1[C@H]24)Nc1cc([N+](=O)[O-])ccc1NC3=NC1CCCCC1` (stereo not given in full), the inhibition is 5.39%.

For the compound `COc1ccc(C(=O)C2CCCN(Cc3ccc4nonc4c3)C2)c(C)c1` (stereo not given), the inhibition is 29.4% (active).

Take `C[C@@H]1CN([C@@H](C)CO)C(=O)c2cc(-c3ccc(F)cc3)cnc2O[C@@H]1CN(C)Cc1ccc(C(=O)O)cc1`: the inhibition was -2.45%.

As for `CNC(=O)CN1C(=O)NC(c2ccccc2)(c2ccccc2)C1=O`, the inhibition is 0.637%.

For the compound `CCC(=O)Nc1ccc2c(c1)C(=O)N(C)[C@@H]1CC[C@@H](CC(=O)NCCN3CCCCC3)O[C@@H]1CO2`, the inhibition was 0.544%.

With `N#Cc1ccc(-c2ccc(C3[C@@H]4CN(S(=O)(=O)c5ccccc5F)C[C@H]3N4)cc2)cc1` (stereo not given in full), the inhibition is -2.55% and -2.34%.

On to `O=C(CN1CCOCC1)N1CCCCN2[C@H](C1)[C@H](c1ccc(-c3ccccc3F)cc1)[C@@H]2CO`, for which the inhibition was -4.58%.

On to `C[C@@H]1CCCCO[C@H](CN(C)S(=O)(=O)c2cn(C)cn2)[C@@H](C)CN([C@@H](C)CO)C(=O)c2cc(NC(=O)CCC(F)(F)F)ccc2O1`, for which the inhibition is -0.444%.

As to `COC(=O)c1cc(S(=O)(=O)NCC2CCN(Cc3ccc(Cl)cc3)CC2)cn1C`, the inhibition is 5.58%.

`O=C(CN(c1ccccc1)S(=O)(=O)c1ccc(Cl)cc1)Nc1ccccc1C(=O)N1CCCC1`: the inhibition is 0.298%.

Take `COc1ccc2c3c([nH]c2c1)[C@H](CO)N(C(=O)Nc1ccc(F)cc1)CC31CCN(CC2CCOCC2)CC1`: the inhibition is 11%.

Turning to `COc1ccc(Cn2c(=S)[nH]c3cc(C(=O)NCCCN4CCOCC4)ccc3c2=O)cc1`, the inhibition was -9.96%.

On to `C[C@@H]1CCCCO[C@H](CN(C)Cc2ccc(C(F)(F)F)cc2)[C@H](C)CN([C@@H](C)CO)C(=O)c2cc(N(C)C)ccc2O1`, for which the inhibition was 29.4% (active).

Consider `Cc1ccccc1S(=O)(=O)N1CC(=O)N2[C@H](CO)[C@@H](c3ccc(C#Cc4ccccc4)cc3)[C@H]2C1`, for which the inhibition was -0.846%.

Turning to `Cc1ccc(Nc2ccccc2N)cc1`, the inhibition is 49% (active).

In the case of `O=C(c1ccccc1)c1ccc(C(=O)N2CCN(c3ccccc3)CC2)cc1`, the inhibition is -1.66%.

Regarding `C/C(=N/NS(=O)(=O)c1ccccc1)c1ccc(NC(=O)C(F)(F)F)cc1`, the inhibition is 1.28%.

Take `COc1ccccc1NC(=O)N(C)C[C@@H]1Oc2ncc(C#CCC(C)C)cc2C(=O)N([C@@H](C)CO)C[C@@H]1C`: the inhibition was -1.7%.

`Cc1c(C)n(Cc2ccc(Cl)cc2)c2ccc(C(=O)NCCCN3CCOCC3)cc12`: the inhibition was 26.6% (active).

As to `CSC(=S)N/N=C/c1c[nH]c2ccccc12`, the inhibition is 33.1% (active).

Take `O=C(C1CCCC1)N1CC(=O)N2[C@H](C1)[C@@H](c1ccc(-c3cccnc3)cc1)[C@@H]2CO`: the inhibition is -2.09%.

`COc1ccc(N2CCN(C3CCCCC3NS(=O)(=O)c3ccccc3)CC2)cc1` (stereo not given): the inhibition is 36.3% (active).

For `COc1ccc(C(=O)C2CCCN(Cc3cccn3-c3ccccn3)C2)c(C)c1` (stereo not given), the inhibition is 11.3%.

Consider `C[C@@H]1CCCCO[C@H](CN(C)C(=O)C2CCCCC2)[C@@H](C)CN([C@@H](C)CO)C(=O)c2cc(NC(=O)Nc3ccccc3)ccc2O1`, for which the inhibition is 5.54%.

As for `Cc1ccc(CN2CCN(c3ncccn3)CC2)c(C)c1`, the inhibition was -1.37%.

Turning to `CCOc1cc(N2CCOCC2)c(OCC)cc1NC(=O)C1=NN(c2cccc(C)c2)C(=O)CC1`, the inhibition is 31.5% (active).

On to `Cc1cccc(-c2ccc([C@@H]3[C@H]4CN(C(=O)c5ccccc5)CC(=O)N4[C@H]3CO)cc2)c1`, for which the inhibition is 2.35%.

Take `Cn1cnc(CCNC(=O)C[C@H]2CC[C@H]3[C@@H](COC[C@@H](O)CN3C(=O)Nc3ccc(C(F)(F)F)cc3)O2)c1`: the inhibition is 4.5%.

For `CC(=O)c1cccc(-c2cnc3c(NC=O)cc(-c4cccc(C(=O)N(C)C)c4)cn23)c1`, the inhibition is -1.2%.

Regarding `COCC(=O)Nc1ccc2c(c1)OC[C@@H](C)N(Cc1cocn1)C[C@@H](C)[C@@H](OC)CN(C)C2=O`, the inhibition is -2.07%.

For `COc1ccc(-n2nnnc2SCC(=O)c2ccc(OC)c(OC)c2)cc1`, the inhibition is -42.4%.

For the compound `O=S(=O)(c1ccccc1)N1[C@H](CO)[C@@H]2c3ccccc3NC[C@@H]21`, the inhibition was -1.25%.

With `C[C@@H]1CN([C@@H](C)CO)C(=O)c2cc(-c3cccnc3)cnc2O[C@@H]1CN(C)C(=O)C1CC1`, the inhibition was -2.51%.

Turning to `COC(=O)c1c(C)oc(C)c1S(=O)(=O)NCc1ccc(Cl)cc1`, the inhibition was 28.9% (active).

Take `COc1ccccc1-c1cc(NC(C)=O)c2ncc(-c3ccc(F)cc3)n2c1`: the inhibition is -6.86%.

In the case of `COc1ccc(N2CCN(S(=O)(=O)c3ccc4c(c3)N(C(C)=O)CCO4)CC2)cc1`, the inhibition is 1.85%.

`COCCNC(=O)C[C@@H]1C[C@@H]2c3cc(NS(=O)(=O)c4ccccc4)ccc3O[C@@H]2[C@H](CO)O1`: the inhibition was -1.39%.

As to `CN(Cc1ccccc1F)c1cc2c(c3c1ccn3C)C1CCC2O1` (stereo not given), the inhibition was 28.6% (active).

For the compound `Cc1ccc(Nc2cc(C)nc3c(C)ccc([N+](=O)[O-])c23)cc1`, the inhibition is 33.4% (active).
